# High-throughput results deposited in PubChem BioAssay by Broad Institute.
# Shn3 inh set2: reduces Shn3 3'UTR luciferase signal in osteoblasts. AID 588674. 360,000 tested, 0.52% active. inhibition, % at 12.5 µM. Clone20 osteoblast Shn3 3'UTR firefly luciferase, 24 h;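 active = mean inhibition of at least 75% with every replicate also reaching 75%; inconclusive = mean inhibition at least 75% but some replicate below; inactive = mean inhibition below 75%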;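 also: 0% = median of neutral control wells and 100% = pilot-screen positive control compound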
# Calb FLC: C. albicans growth modulation with fluconazole; C. albicans CaCi-2 (fluconazole-resistant clinical isolate) + fluconazole, Alamar Blue growth, 48 h; growth inhibition, % (test concentration not listed); 300,000 tested, 0.57% active;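 active = growth inhibition above about 58% in most replicates, limit read from the data, passing the limit was not always enough; inconclusive = exactly half the replicates above a set limit; inactive = most replicates below a set limit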;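 also: all wells also contain fluconazole at 8 µg/ml as a sub-toxic cotreatment; 0% = median of DMSO wells and 100% = median of geldanamycin control wells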
# PfHsp90 yeast 2: inhibits growth of yeast expressing Plasmodium falciparum Hsp90. inhibition, % at 9.4 µM. 310,000 tested, 0.32% active. S. cerevisiae expressing PfHsp90, BacTiter-Glo ATP, 48 h; yeast lacking PDR1 and PDR3 efflux regulators;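 active = every replicate shows inhibition above about 80%, whatever the replicate mean, limit read from the data; inconclusive = mean inhibition reaches the set limit but some replicate falls short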;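 also: 0% = DMSO neutral controls and 100% = 20 µM radicicol positive controls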
# CSC inhib: blocks cancer stem cells | cancer stem cell-like cells viability, luminescence | inhibition, % at 7.5 µM | 300,000 tested, 1.1% active | AID 2717; in the data active = inhibition above about 75%; inconclusive = no clear call, values can overlap the other calls; tested in HMLE shEcad cells
# Beta cell apopt: beta cell apoptosis inhibition | INS-1E cytokine-induced death, ATP luminescence, 48 h; percent of positive-control rescue, neutral wells zero | protection from apoptosis, % (test concentration not listed) | 300,000 tested, 0.8% active;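 active = Every replicate reaches about 75%, or at least half do and their mean reaches it too, limit read from the data; inconclusive = At least half of replicates reach the limit but their mean does not; inactive = Under half of replicates reach the limit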;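 also: 0% = cytokine-treated negative control wells and 100% = positive control rescue; higher means more ATP so stronger rescue from cytokine killing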
# Numbers without * were called inactive; ? = inconclusive; nt = not tested or not shown; ! = not confirmed by another sample. This is a sample that favours compounds with a hit; in the whole collection about 2.2% have one here.
SMILES,Shn3 inh set2,Calb FLC,PfHsp90 yeast 2,CSC inhib,Beta cell apopt
CCC(=O)OCCNc1cc(Sc2nc3ccccc3s2)c2nonc2c1[N+](=O)[O-],49,0,11,106*,22
CC(=O)Nc1ccc(-c2csc(NC(=O)CCCc3cccs3)n2)cc1,1,-18,31,75*,2
O=C1c2nc3cc(-c4ccco4)[nH]n3c(=O)c2CN1C1CCCCC1,-14,-18,nt,17,2
CC(C)(C)OC(=O)N1CCC[C@H]1C(=O)N/N=C/c1cccc2nccnc12,-13,3,nt,4,-6
CC(=O)c1ccc(NC(=O)COC(=O)CCC2CCCC2)cc1,-11,nt,-49,-2,0
CN(c1ccc(OC(=O)CN2C(=O)NC3(CCCC3)C2=O)cc1)S(=O)(=O)c1ccccc1,5,5,nt,-9,-9
COc1cc(C(=O)Oc2c(CN3CCOCC3)cc(Cl)c3cccnc23)cc(OC)c1OC,79,94*,1,20,93*
O=C1NC2(NN1c1ccccc1)C1CC3CC(C1)CC2C3 (configuration not stated),6,-9,-27,-10,-7
Cc1ccc(/C=C2\SC(=S)N(CCC(=O)NNC(=O)c3ccccc3O)C2=O)cc1,10,-7,-13,-5,nt
COc1cc2c(cc1NC(=O)c1cccc(S(=O)(=O)N(C)C)c1)oc1ccccc12,-41,-9,1,126*,3
CN(CCOc1ccc(Br)cc1)C(=O)CNC(=O)c1ccc2ccccc2c1,10,0,-30,8,-5
CCNc1nc(N)nc(-c2cc(Cl)ccc2O)n1,-113,80*,52,24,-14
CC1=CC(C)(C)N(S(=O)(=O)c2ccc(F)cc2)c2ccc(C)cc21,47,?,4,87*,13
COc1ccccc1N1CC(C(=O)Nc2ccc(N3CCOCC3)cc2)CC1=O (configuration not stated),1,nt,13,-18,2
COc1ccccc1N=Nc1ccc(O)c2ncccc12,25,97*,99*,27,20
CC(=O)C1=C(O)C(=O)N(c2ccc(O)cc2)C1c1ccccc1Cl (configuration not stated),1,-9,-12,-1,-7
Cc1ccc(-c2cn(-c3ccc(SC(F)F)cc3)c3[n+]2CCC3)cc1,77,-14,6,nt,82*
O=C(NCCCn1ccnc1)C1CCN(S(=O)(=O)c2cc([N+](=O)[O-])ccc2Cl)CC1,-14,nt,17,nt,1
OCCC1CN(Cc2cc(F)ccc2-n2cccn2)CCN1Cc1ccc(F)cc1 (configuration not stated),-9,-2,-2,-4,-6
CC1=NN(c2nc(-c3ccc(F)cc3)cs2)C(=O)C1,-2,28,-13,86*,-9
COc1ccc(/C=C/c2nc3ccccc3c(=O)o2)cc1,57,-13,27,9,-6
CN(CC(=O)Nc1ccc(F)cc1)CC(=O)N1CCCC1,-2,nt,-10,11,-7
C[C@@H]1CN([C@@H](C)CO)C(=O)Cc2cc(NS(=O)(=O)c3ccccc3)ccc2O[C@H]1CN(C)Cc1ccncc1,-14,nt,-27,-17,-2
C=C1C(=O)OC2CC1C(O)CC(C)=CCCC(C)=CC(O)CC2C (configuration not stated),96*,nt,16,nt,nt
CC(=O)OCC1O[C@@H](O[C@@H]2C[C@H]3C(C)(C)[C@H](OC(C)=O)CC[C@]3(C)[C@H]3CC[C@]45C[C@]4(CC[C@H]5[C@@H](C)C[C@@H](O)[C@H](O)C(C)(C)O)[C@@]32C)[C@H](O)[C@@H](O)[C@@H]1O (some centres not stated),nt,14,nt,102*,111*
SMILES,Shn3 inh set2,Calb FLC,PfHsp90 yeast 2,CSC inhib,Beta cell apopt
COc1ccc(N2CCN(C(=O)CSc3nnc4n3C(C)(C)Cc3ccccc3-4)CC2)cc1,25,-1,3,-3,6
CCOc1ccc(S(=O)(=O)N(C(=O)c2ccco2)c2cc3sc(=O)oc3c3ccccc23)cc1,-32,17,-3,64,99*
CC(C)Cn1c(N)c(C(=O)COC(=O)CC23CC4CC(CC(C4)C2)C3)c(=O)n(C)c1=O,87*,2,1,64,105*
Clc1ccc(N=c2ssnc2Cl)cc1,20,-3,104*,11,12
O=C(O)c1cccc(Nc2nc(-c3ccc([N+](=O)[O-])cc3)nc3ccccc23)c1,10,0,-8,12,-1
Clc1ccc2c(N/N=C/c3cccc(Br)c3)ccnc2c1,27,-4,-23,80*,81*
Cc1csc(CNc2ncnc3ccc(-c4cccc(Cl)c4)cc23)c1,9,nt,122*,nt,-4
Cc1c(Cl)cccc1N1C(=O)CC(Sc2ccccc2N)C1=O (configuration not stated),0,nt,nt,nt,nt
O=S(=O)(/C(=C\c1ccc(C(F)(F)F)cc1)c1nc2ccccc2[nH]1)c1ccccc1,93*,nt,-7,nt,nt
C=C(C(=O)c1ccccc1)C(CC(=O)c1ccccc1)c1ccccc1 (configuration not stated),89*,0,-4,?,-27
COc1cc2cc(CN(CCc3cccc(C)c3)C(=S)NCCCN3CCOCC3)c(=O)[nH]c2cc1OC,16,1,10,-3,4
CN1CCN(Cc2nc3ccccc3c(=O)n2Cc2nc(-c3cccc([N+](=O)[O-])c3)cs2)CC1,18,nt,-50,nt,nt
Nc1ccc2c(c1)Cc1c(F)cccc1-2,-34,nt,nt,nt,nt
C=CCOc1ccccc1/C=N/NC(=O)c1ccc(Cl)cc1Cl,-7,?,nt,-14,1
C(=N\NC1=Nc2cccc3cccc1c23)/c1ccccn1,50,94*,3,nt,nt
Cc1cc(Sc2ccc([N+](=O)[O-])cn2)ccc1Br,81,-1,-6,25,-11
CNc1nnc(SCC(=O)c2c(N)n(C3CC3)c(=O)[nH]c2=O)s1,4,nt,-9,nt,nt
O=C1CC(N2CCCCCC2)C(=O)N1c1ccc2c(c1)OCO2 (configuration not stated),19,36,121*,-1,-1
O=[N+]([O-])c1cccnc1N/N=C/c1ccccc1O,75,-18,-6,53,110*
Oc1ccc(Br)cc1/C=N/NC(=S)NCCc1ccccc1,27,-10,13,105*,13
COc1ccc(C(c2c[nH]c3ccccc23)c2c[nH]c3ccccc23)cc1O,-41,-1,-24,119*,6
CCC(=O)OCCNc1cc(Sc2nc3ccccc3[nH]2)c2nonc2c1[N+](=O)[O-],96*,nt,8,27,-3
O=C(CCS(=O)(=O)c1ccccc1)NNC(=O)CSc1ccccc1F,15,nt,-3,-7,-1
Cc1cc(N)c2cc(NC(=O)/C=C/c3ccccc3Cl)ccc2n1,nt,26,-21,141*,109*
COc1ccc(-n2c(=S)[nH]c3cc(C(=O)N4CCN(c5ccccc5)CC4)ccc3c2=O)c(OC)c1,19,-2,9,-17,nt
O=c1c(Cl)c(NCc2ccccc2)cnn1C12CC3CC(CC(C3)C1)C2,-11,?,3,77*,3
